Compound activity: PubChem BioAssay, several laboratories
Cav32 inh = Cav3.2 calcium influx blockers – cell-based, Fluo-4 calcium fluorescence, FDSS, MLSMR library, primary screen | B-score at 10 µM | AID 449739, 2010 | Cav3.2-expressing cells; hits give low values | Voltage-dependent T-type calcium channel subunit alpha-1H (Homo sapiens), O95180 | 100,000 compounds, 4% hits;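 active = single-dose well whose peak fluorescence ratio is a statistical outlier from its plate by either plate-standardised score or position-corrected B-score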
CYP2C9 inhib = blockers of cytochrome P450 2C9 activity – biochemical, luminescence, ADME assay, primary screen; P11712; CYP2C9 Supersomes, luciferin-H conversion; inhibition, % at 5 µM; 96,000 compounds, 20% hits;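 active = blocking of liver enzyme CYP2C9 beyond about 50% at 5 µM, limit read from the data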
Target sequence (P11712 whole entry, looked up): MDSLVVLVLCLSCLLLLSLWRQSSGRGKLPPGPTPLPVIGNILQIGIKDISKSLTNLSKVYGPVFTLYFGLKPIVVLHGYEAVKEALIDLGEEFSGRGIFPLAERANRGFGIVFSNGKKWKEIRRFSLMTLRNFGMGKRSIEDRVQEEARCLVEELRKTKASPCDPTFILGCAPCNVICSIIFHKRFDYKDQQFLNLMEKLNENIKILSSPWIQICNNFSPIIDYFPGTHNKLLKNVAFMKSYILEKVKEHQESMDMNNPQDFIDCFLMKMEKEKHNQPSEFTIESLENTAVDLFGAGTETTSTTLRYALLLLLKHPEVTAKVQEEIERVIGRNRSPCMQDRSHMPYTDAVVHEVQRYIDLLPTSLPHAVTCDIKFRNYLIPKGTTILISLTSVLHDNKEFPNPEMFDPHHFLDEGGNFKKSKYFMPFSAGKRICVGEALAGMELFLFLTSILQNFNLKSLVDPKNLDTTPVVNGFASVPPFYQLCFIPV
CYP2C9 act = human CYP2C9 activators, primary screen, biochemical, luminescence; 96,000 compounds, 1.4% hits; recombinant CYP2C9, luciferin-H conversion; hits give high values; factor 1 = untreated enzyme, 0 = blocked; Cytochrome P450 2C9 (Homo sapiens), P11712; activation factor at 5 µM;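 active = activation factor of 2 or more for CYP2C9 at a 5 µM dose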
CYP2C19 inh = blockers of cytochrome P450 2C19 activity – biochemical, luminescence, ADME assay, primary screen; 96,000 compounds, 21% hits; inhibition, % at 5 µM; CYP2C19 Supersomes, luciferin-H EGE luminescence, 30 min; P33261;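 active = CYP2C19 inhibition above a set limit at 5 µM in the primary screen, cut at about 50% in these data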
CYP2C19 act = human CYP2C19 activators, primary screen, biochemical, luminescence. Cytochrome P450 2C19 (Homo sapiens), P33261. recombinant CYP2C19, luciferin-H EGE luminescence; hits give high values; 0 = fully inhibited enzyme, 1 = untreated enzyme. activation factor at 5 µM. 96,000 tested, under 10 active. AID 1025, 2008;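 active = activation factor of at least 2 at 5 µM in the primary screen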
Of the large screens only hits and unclear results are named; the others gave an inactive call. Compounds with a hit are over-represented: about 27% of the library has one in this group of screens.

COC(=O)c1ccc(-c2ccco2)n1Cc1cccc(C)c1	CYP2C9 inhib 81.1, CYP2C19 inh 59.6
CCCCOC(=O)Nc1nc(C)c(C(=O)OCC)s1	none
COC(=O)c1ccc(NC(=S)N2CCN(Cc3ccccc3)CC2)cc1	none
COc1ccc2[nH]c(C(=O)O)c(CCC(=O)O)c2c1	none
CCOC(=O)CCCn1ncn2c(cc3occc32)c1=O	none
CC1=C(C(=O)N2CCOCC2)C(c2ccccc2F)C2=C(CCCC2=O)N1 (stereo not drawn)	none
COC(=O)CC1=C(C(=O)OC)C(c2cccs2)C(C#N)=C(N)O1 (stereo not drawn)	none
CC(=O)Nc1ccc(SCC(=O)c2cc(C)n(Cc3cccs3)c2C)cc1	CYP2C9 inhib 63
Cc1nn(-c2ccc(F)cc2)c(C)c1NS(=O)(=O)c1ccc(Cl)cc1	CYP2C9 inhib 91, CYP2C19 inh 100
CC(=O)c1ccc(NC(=O)C2CC(c3ccc(F)cc3)=NO2)cc1 (stereo not drawn)	none
CC1=CC(C)(C)N2C(=O)C3(C(C#N)=C(N)Oc4cc(O)ccc43)c3cccc1c32 (stereo not drawn)	Cav32 inh -6.22, CYP2C9 inhib 51.0
COc1cc(CNCCCN2CCOCC2)cc(Br)c1OCC(=O)N1CCCCC1	none
COc1cc(C(=O)NCCOc2cc(C)cc(C)c2)c(Br)c(OC)c1OC	CYP2C19 inh 86.2
Cc1ccc(-n2nnnc2SCC(=O)N2CC(=O)Nc3ccccc32)cc1	CYP2C19 inh 51.5
CCc1ccc(Nc2oc(C)cc(=O)c2C(C)=O)cc1	none
Cc1c(C(=O)NCCc2ccccc2)oc2ccc(S(=O)(=O)N3CCOCC3)cc12	none
CCC(C(=O)N1CCc2cc(OC)c(OC)cc2C1)c1ccccc1 (stereo not drawn)	CYP2C9 inhib 73, CYP2C19 inh 73
CCOC(=O)CC1=C(C(=O)OCC)C(c2ccc(OC)c(OC)c2)C(C#N)=C(N)O1 (stereo not drawn)	CYP2C9 inhib 87, CYP2C19 inh 74
CN(NS(=O)(=O)c1ccccc1)c1nc2ccccc2nc1C(F)(F)F	Cav32 inh -4.2, CYP2C9 inhib 90, CYP2C19 inh 99
CC1CCCN(C(=O)CCCn2c(=S)[nH]c3ccccc3c2=O)C1 (stereo not drawn)	CYP2C9 inhib 51, CYP2C19 inh 53
O=C(Nc1ccc(SC(F)F)cc1)c1ccc2nccnc2c1	none
CCOC(=O)N1CCC(=NNS(=O)(=O)c2cccc([N+](=O)[O-])c2)CC1	none
Cc1cc(Cl)ccc1OCCCC(=O)NCC1CCCO1 (stereo not drawn)	CYP2C9 act 2.3
O=C(NCc1ccco1)c1cccc(-c2nnc(-c3ccccc3)o2)c1	CYP2C9 inhib 82, CYP2C19 inh 71
COc1ccc(S(=O)(=O)N(CCCN2CCOCC2)Cc2ccc(OC)c(OC)c2)cc1	CYP2C19 inh 89
COC(=O)c1[nH]c2ccccc2c1NC(=O)CN1CCN(C/C=C/c2ccccc2)CC1	CYP2C9 inhib 86.1, CYP2C19 inh 73.8
O=C(CCCn1c(=S)[nH]c2ccccc2c1=O)NC1CCCC1	none
c1ccc(Cn2ccc(-c3cnc(-c4ccccc4)s3)n2)cc1	CYP2C9 inhib 73.6, CYP2C19 inh 93.9
C=CCn1c(SC(C)CC)nc(O)cc1=O (stereo not drawn)	CYP2C19 inh 98
Cc1ccc([N+](=O)[O-])cc1N/C=C/C(=O)c1ccco1	CYP2C9 inhib 50.8
Cc1ccc(NC(=S)NCc2ccccn2)cc1	CYP2C9 inhib 69
COc1ccc(-c2[nH]c(-c3ccc(F)cc3)nc2SCC(=O)NCc2ccco2)cc1OC	CYP2C19 inh 51.1
CC(C)Oc1ccccc1C1CC(=O)Nc2cc3c(cc21)OCO3 (stereo not drawn)	CYP2C9 inhib 76, CYP2C19 inh 99
N#Cc1ccc(-c2csc(NNC(=O)c3ccccc3)n2)cc1	none
Cc1cc2oc(=O)cc(CN3CCC(C)CC3)c2cc1Cl	Cav32 inh -9.9, CYP2C19 inh 85
Cc1ccccc1N1C(=O)c2ccccc2NC1c1ccncc1 (stereo not drawn)	none (no result: CYP2C9 inhib, CYP2C9 act, CYP2C19 inh, CYP2C19 act)
Cc1nn(Cc2ccccc2)c(=O)n1N(C)c1ncc(C(F)(F)F)cc1Cl	CYP2C19 inh 67
CCCCC(=O)NC1(C(F)(F)F)C(=O)Nc2c1c(=O)n(C)c(=O)n2C (stereo not drawn)	none
COCC(=O)Nc1nc(-c2ccccc2)ns1	none (no result: CYP2C9 inhib, CYP2C9 act, CYP2C19 inh, CYP2C19 act)
Cc1cc(C)cc(NC(=O)CSCc2nc3c(nnn3Cc3ccc(F)cc3)c(=O)[nH]2)c1	none (no result: CYP2C9 inhib, CYP2C9 act, CYP2C19 inh, CYP2C19 act)
CCOCCn1c(SCc2ccc(C)cc2)nc2c1c(=O)[nH]c(=O)n2C	CYP2C19 inh 70
COC(=O)c1sc2cc(C(F)(F)F)cnc2c1-c1cccnc1	CYP2C9 inhib 52
